Measles inh: inhibitors of measles virus growth in cells, primary screen, measles RdRp inhibitor project, cell-based, single point, HTS. 33,000 tested, 0.1% active. AID 745, 2007. z-score (test concentration not listed). infected Vero cells, GFP fluorescence, 64 h; stronger effect = lower value; in the data active means z-score below about -3
Numbers without * were called inactive. Only a selection was taken, and hits are over-represented in it overall.

SMILES	Measles inh
CCOc1cc(C(NC(=O)CC)c2cc([N+](=O)[O-])c3cccnc3c2O)ccc1O (stereo not drawn)	-0.83
Cc1cc(C)cc(Nc2ncnc3c2cnn3-c2ccccc2)c1	-0.32
COc1ccc(C(=O)Nc2ccc(-c3nc4ccccc4o3)cc2)cc1[N+](=O)[O-]	-0.3
CCOc1cccc2c1OC1(C)CC2NC(=S)N1c1ccc(Cl)cc1 (stereo not drawn)	-0.23
NC(=O)c1c(NC(=O)C2c3ccccc3Oc3ccccc32)sc2c1CCC2	-0.12
COc1ccc(Cc2c(Cl)ncnc2Cl)cc1	-0.43
O=C(Cc1ccc(-n2c(=S)[nH]c3ccccc3c2=O)cc1)NC1CCCC1	1.2
CCOc1ccccc1NC(=O)c1ccc(F)c(S(=O)(=O)N2CCN(c3ccccn3)CC2)c1	-0.46
COc1ccc(C(=O)CN2CCN(S(=O)(=O)c3cc(Cl)ccc3OC)CC2)cc1OC	0.12
O=C(Nc1cccc(-c2nc3ccccc3s2)c1)c1ccc(Br)o1	-4.2*
Cc1c(C(=O)O)cccc1N1C(=O)c2ccc(-c3nc4ccccc4c(=O)o3)cc2C1=O	-1.1
COc1ccc(C)cc1NC(=O)C1CCN(C(=O)c2ccccc2C)CC1	-0.49
O=C(O)CC(NS(=O)(=O)c1ccc(Br)cc1)c1cccs1 (stereo not drawn)	0.99
Cc1ccc(Cn2c(SCC(=O)c3ccc(F)cc3)nc3ccsc3c2=O)cc1	-0.75
COc1cc([N+](=O)[O-])cc2c1C(=O)Nc1ccccc1O2	1.3
CC(C)c1ccc(NC(=O)c2cc(-c3cccs3)nc3ccccc23)cc1	-0.09
COc1ccc(Nc2ncnc3c2cnn3-c2ccccc2)c(OC)c1	-3.3*
Cc1ccc(S(=O)(=O)CCC(=O)Nc2ccc(Cl)c(C(F)(F)F)c2)cc1	-0.14
COc1ccc(Cl)cc1NS(=O)(=O)c1cnc[nH]1	0.18
COc1ccc(NC(=O)c2cc3n(n2)C(C(F)(F)F)CC(c2ccc(OC)c(OC)c2)N3)cc1Cl (stereo not drawn)	1.1
CCc1ccccc1NC(=O)CCS(=O)(=O)c1cc(Br)cc2c1N(C(=O)C1CC1)CC2	1.4
NS(=O)(=O)c1ccc(CCNC(=O)C2CCCN(S(=O)(=O)c3cccc4nsnc34)C2)cc1 (stereo not drawn)	-0.81
CC(=O)Nc1ccc(-n2c(C=Cc3ccc(F)cc3)nc3ccccc3c2=O)cc1	1.2
CCN(CC)C(=O)c1ccc2c(=O)n(-c3cc(OC)ccc3OC)c(=S)[nH]c2c1	-5.5*
O=C(OCc1ccccc1)c1cccc(N2C(=O)C3C4CCC(C4)C3C2=O)c1 (stereo not drawn)	0.3
SMILES	Measles inh
COC(=O)c1c(NC(=O)c2ccc(C)c([N+](=O)[O-])c2)sc2c1CCC2	1.6
CCCn1c(=S)[nH]c2cc(C(=O)N3CCCC3)ccc2c1=O	-0.44
O=C(Nc1ccc(Cl)cn1)c1cnn2c1NC(c1ccco1)CC2C(F)(F)F (stereo not drawn)	0.71
CC(C)c1ccc(C(=O)N2N=C(C(F)F)CC2(O)C(F)F)cc1 (stereo not drawn)	-0.18
CCN(CC)CCCNc1ccc(N2C(=O)C3C4C=CC(C4)C3C2=O)cc1[N+](=O)[O-] (stereo not drawn)	0.28
CC1CCC(C(=O)NC(C(=O)NCc2ccccn2)C(C)C)CC1 (stereo not drawn)	-3.1*
O=C(Nc1cccc(-c2nc3ccccc3s2)c1)c1cccs1	-0.07
O=S(=O)(Nc1ccc(Cl)cc1)c1cnc[nH]1	-3.5*
CC(=O)NC(c1ccccc1)c1cc(Cl)c2cccnc2c1O (stereo not drawn)	-0.77
COc1cc(C2Nc3ccccc3NC3=C2C(=O)CC(c2cccs2)C3)cc([N+](=O)[O-])c1O (stereo not drawn)	2.6
O=c1nc(C=Cc2ccc(O)cc2)cc(C(F)(F)F)[nH]1	-1.3
Cc1c(C(=O)O)oc2ccc(S(=O)(=O)NC(C)c3ccccc3)cc12 (stereo not drawn)	-0.46
COCCn1c(=S)[nH]c2cc(C(=O)N3CCC(C(N)=O)CC3)ccc2c1=O	-0.23
CCOc1ccc(CN2CCN(C(=O)c3cccc(OC)c3)CC2)cc1	0.56
Cc1ccc2c(c1)N(CCC(=O)NC(C)c1ccccc1)C(=O)CO2 (stereo not drawn)	1.5
CCOC(=O)c1sc(N2C(=O)C(=O)/C(=C(/O)c3ccccc3)C2c2ccc(C(C)(C)C)cc2)nc1C (stereo not drawn)	2.6
COc1ccc2nc3sc(C(=O)Nc4nc5ccccc5s4)cc3cc2c1	-0.63
COc1ccc([N+](=O)[O-])cc1NC(=O)C1c2cc(OC)c(OC)cc2C(=O)N(C)C1c1cccnc1 (stereo not drawn)	-0.58
CC1CCN(S(=O)(=O)c2ccc3c(c2)N(CC(=O)NCCCN2CCCC2)C(=O)CS3)CC1	0.22
Cc1cc(C(=O)Nc2sc3c(c2C(=O)OC(C)C)CCCC3)ccc1[N+](=O)[O-]	1.6
CCOc1ccccc1N(C)C(=O)c1nn(-c2cccc(OC)c2)c(=O)c2ccccc12	-0.35
O=C(O)c1ccc(N2C(=O)C3C4C=CC(C4)C3C2=O)cc1 (stereo not drawn)	0.84
COc1ccc(-c2cc(=O)[nH]c(Sc3c(-c4ccccc4)c4cc(Cl)ccc4[nH]c3=O)n2)cc1	-3.3*
CCOc1cccc2c1OC1(C)NC(=S)NC2C1C(=O)Nc1ccc(C)cc1C (stereo not drawn)	0.33
COc1ccccc1OCCCCCCN1CCOCC1	-0.57
SMILES	Measles inh
O=C1c2ccccc2-c2cc(C(=O)n3nnc4ccccc43)ccc21	0.04
CC1CCC(C(=O)NC(C(=O)Nc2ccc(C(C)C)cc2)C(C)C)CC1 (stereo not drawn)	-0.83
CCc1ccc(NC(=O)C2CCN(C(=O)c3ccccc3C)CC2)cc1	-5*
Cc1cc(NC(=O)CCc2nc(-c3ccccc3F)no2)no1	0.16
CCC(=O)N1CCc2cc(S(=O)(=O)NCCCN3CCCC(C)C3)ccc21 (stereo not drawn)	1.7
COc1cc(C(=O)NCc2ccccn2)c([N+](=O)[O-])cc1OC	-0.19
COC(=O)c1ccc2c(=O)n(CCCCCC(=O)N3CCc4ccccc4C3)c(=O)[nH]c2c1	0.45
CCc1ccc(N2COc3ccc4cc(Br)ccc4c3C2)cc1	0.09
CSc1nc2ccc(N=Cc3cccc([N+](=O)[O-])c3)cc2s1	-0.22
COc1ccc(Cl)cc1NC(=O)CCS(=O)(=O)c1cc(Br)cc2c1N(C(C)=O)CC2	0.14
CC(=O)NC(c1ccc(C)cc1)c1cc([N+](=O)[O-])c2cccnc2c1O (stereo not drawn)	-3.4*
c1ccc(-c2cn3c4ccccc4n(CCN4CCCCC4)c3n2)cc1	-3.1*
Cc1ccc(NC(=O)C2C3NC(=S)NC2(C)Oc2ccccc23)c(C)c1 (stereo not drawn)	-0.17
COc1cccc(CNC(=O)C2c3ccccc3C(=O)N3CCc4ccccc4C23)c1 (stereo not drawn)	0.52
CC(C)CCNC(=O)CSc1nc2ccsc2c(=O)n1Cc1ccc2c(c1)OCO2	-0.28
Cc1ccc(/C(O)=C2\C(=O)C(=O)NC2c2ccccc2Cl)cc1 (stereo not drawn)	0.27
O=C(Cc1ccccc1)Oc1ccc(N2C(=O)C3C4CCC(C4)C3C2=O)cc1 (stereo not drawn)	-6.4*
COc1cc(C(=O)N2CCc3ccccc32)c([N+](=O)[O-])cc1OC	0.48
Cc1ccccc1C(=O)N1CCC(C(=O)Nc2ccccc2C(F)(F)F)CC1	0.84
CCN(CCNC(=O)C1CCCN(S(=O)(=O)c2cccc3nsnc23)C1)c1ccccc1 (stereo not drawn)	-3.3*
CC1CCC(NC(=O)C2c3ccccc3C(=O)N2CCCN2CCOCC2)CC1 (stereo not drawn)	-4.9*
Cc1ccc(CCNC(=O)c2cnn3c(C)c(Cc4c(C)cc(C)cc4C)c(C)nc23)cc1	-1.5
CC(Nc1cc(N2CCCC2)ccc1[N+](=O)[O-])C12CC3CC(CC(C3)C1)C2 (stereo not drawn)	-0.11
O=C(CS(=O)(=O)c1ccc(C(F)(F)F)cc1Cl)Nc1cccc(C(=O)O)c1	0.73
Cc1cccc(C(=O)Nc2sc3c(c2C(=O)NCc2ccco2)CCCC3)c1	-0.65
N=c1n(CCO)c2ccccc2n1CCN1CCCCC1	-0.81
CCOC(=O)c1[nH]c2ccccc2c1NC(=O)c1ccc(Cl)c([N+](=O)[O-])c1	-0.81
Cc1cn2c3ccccc3n(CCN3CCCCC3)c2n1	-0.96

Source: PubChem BioAssay
